Measured values as given in ChEMBL document CHEMBL2218924, “A broad activity screen in support of a chemogenomic map for kinase signalling research and drug discovery” (Biochem J, 2013).

How the values were obtained:
[1] = target: Protein kinase C eta type (Homo sapiens) (UniProt P24723); details: at 1 µM
[2] = target: Protein kinase C eta type (Homo sapiens) (UniProt P24723); details: at 10 µM
[3] = target: Protein kinase C theta type (Homo sapiens) (UniProt Q04759); details: at 1 µM
[4] = target: Protein kinase C theta type (Homo sapiens) (UniProt Q04759); details: at 10 µM
[5] = target: T1, Protein kinase C iota type (Homo sapiens) (UniProt P41743); details: at 1 µM
T1 sequence (whole entry): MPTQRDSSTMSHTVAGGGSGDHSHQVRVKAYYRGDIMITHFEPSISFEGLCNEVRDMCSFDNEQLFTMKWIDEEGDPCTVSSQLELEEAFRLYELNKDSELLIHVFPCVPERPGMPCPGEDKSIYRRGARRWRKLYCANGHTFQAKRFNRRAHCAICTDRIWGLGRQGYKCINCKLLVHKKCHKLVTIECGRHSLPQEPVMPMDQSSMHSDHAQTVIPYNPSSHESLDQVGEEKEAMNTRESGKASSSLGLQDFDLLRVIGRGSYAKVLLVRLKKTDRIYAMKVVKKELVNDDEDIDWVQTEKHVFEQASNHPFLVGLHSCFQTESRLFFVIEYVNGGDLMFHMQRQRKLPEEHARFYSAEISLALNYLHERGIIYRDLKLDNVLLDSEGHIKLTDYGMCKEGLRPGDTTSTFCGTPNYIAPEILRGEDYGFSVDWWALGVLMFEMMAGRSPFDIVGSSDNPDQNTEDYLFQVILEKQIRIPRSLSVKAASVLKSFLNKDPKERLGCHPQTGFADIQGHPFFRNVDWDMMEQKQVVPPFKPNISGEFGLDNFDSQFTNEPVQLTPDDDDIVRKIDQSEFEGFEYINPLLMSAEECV

[6] = target: T1, Protein kinase C iota type (Homo sapiens); details: at 10 µM
[7] = target: T2, Serine/threonine-protein kinase D1 (Homo sapiens) (UniProt Q15139); details: at 1 µM
T2 sequence (whole entry): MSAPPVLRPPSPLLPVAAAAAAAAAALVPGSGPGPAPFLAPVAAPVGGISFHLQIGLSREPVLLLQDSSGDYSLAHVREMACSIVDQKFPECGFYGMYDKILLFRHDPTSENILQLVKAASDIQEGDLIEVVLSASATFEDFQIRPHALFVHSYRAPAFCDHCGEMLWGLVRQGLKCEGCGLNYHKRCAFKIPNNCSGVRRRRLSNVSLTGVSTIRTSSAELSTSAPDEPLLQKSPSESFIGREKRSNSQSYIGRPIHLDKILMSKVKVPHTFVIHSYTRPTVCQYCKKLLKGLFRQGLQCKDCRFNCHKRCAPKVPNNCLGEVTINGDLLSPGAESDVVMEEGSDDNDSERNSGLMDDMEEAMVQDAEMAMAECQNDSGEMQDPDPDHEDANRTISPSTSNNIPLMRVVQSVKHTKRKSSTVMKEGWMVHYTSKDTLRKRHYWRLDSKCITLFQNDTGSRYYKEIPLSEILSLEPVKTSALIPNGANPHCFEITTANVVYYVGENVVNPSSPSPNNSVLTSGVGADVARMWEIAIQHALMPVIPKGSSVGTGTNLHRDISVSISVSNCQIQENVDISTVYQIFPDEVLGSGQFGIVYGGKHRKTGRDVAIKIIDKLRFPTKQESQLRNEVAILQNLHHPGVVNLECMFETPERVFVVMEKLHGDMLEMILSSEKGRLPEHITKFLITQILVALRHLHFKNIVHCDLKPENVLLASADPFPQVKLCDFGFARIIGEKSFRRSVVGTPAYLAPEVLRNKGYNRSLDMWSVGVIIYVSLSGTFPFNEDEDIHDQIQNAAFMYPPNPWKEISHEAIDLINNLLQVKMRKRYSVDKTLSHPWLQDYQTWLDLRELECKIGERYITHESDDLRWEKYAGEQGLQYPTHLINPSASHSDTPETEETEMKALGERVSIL

[8] = target: T2, Serine/threonine-protein kinase D1 (Homo sapiens); details: at 10 µM
[9] = target: T3, Serine/threonine-protein kinase D2 (Homo sapiens) (UniProt Q9BZL6); details: at 1 µM
T3 sequence (whole entry): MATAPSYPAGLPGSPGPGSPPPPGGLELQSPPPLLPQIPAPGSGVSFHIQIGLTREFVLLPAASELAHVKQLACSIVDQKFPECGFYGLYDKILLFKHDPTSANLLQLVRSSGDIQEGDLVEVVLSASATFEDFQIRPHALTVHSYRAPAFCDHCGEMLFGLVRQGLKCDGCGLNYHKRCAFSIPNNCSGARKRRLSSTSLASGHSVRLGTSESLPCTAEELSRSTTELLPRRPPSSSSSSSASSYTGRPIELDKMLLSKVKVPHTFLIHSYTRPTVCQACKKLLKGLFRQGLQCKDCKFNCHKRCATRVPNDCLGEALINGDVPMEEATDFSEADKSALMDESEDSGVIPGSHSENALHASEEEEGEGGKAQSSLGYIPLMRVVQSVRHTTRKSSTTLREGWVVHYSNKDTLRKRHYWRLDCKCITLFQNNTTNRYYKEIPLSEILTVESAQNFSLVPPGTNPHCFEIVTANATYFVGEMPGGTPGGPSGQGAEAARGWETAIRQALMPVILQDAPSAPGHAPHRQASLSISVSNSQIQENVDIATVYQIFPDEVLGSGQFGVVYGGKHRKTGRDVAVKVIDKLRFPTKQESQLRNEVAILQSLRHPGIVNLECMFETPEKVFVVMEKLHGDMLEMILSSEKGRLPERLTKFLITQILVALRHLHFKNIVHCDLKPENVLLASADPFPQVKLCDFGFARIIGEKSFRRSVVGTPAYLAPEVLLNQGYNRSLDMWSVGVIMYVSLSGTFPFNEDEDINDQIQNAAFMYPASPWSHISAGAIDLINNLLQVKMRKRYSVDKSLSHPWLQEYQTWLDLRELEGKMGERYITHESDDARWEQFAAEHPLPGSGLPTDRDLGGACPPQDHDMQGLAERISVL

[10] = target: T3, Serine/threonine-protein kinase D2 (Homo sapiens); details: at 10 µM
[11] = target: T4, cGMP-dependent protein kinase 1 (Homo sapiens) (UniProt Q13976); details: at 1 µM
T4 sequence (whole entry): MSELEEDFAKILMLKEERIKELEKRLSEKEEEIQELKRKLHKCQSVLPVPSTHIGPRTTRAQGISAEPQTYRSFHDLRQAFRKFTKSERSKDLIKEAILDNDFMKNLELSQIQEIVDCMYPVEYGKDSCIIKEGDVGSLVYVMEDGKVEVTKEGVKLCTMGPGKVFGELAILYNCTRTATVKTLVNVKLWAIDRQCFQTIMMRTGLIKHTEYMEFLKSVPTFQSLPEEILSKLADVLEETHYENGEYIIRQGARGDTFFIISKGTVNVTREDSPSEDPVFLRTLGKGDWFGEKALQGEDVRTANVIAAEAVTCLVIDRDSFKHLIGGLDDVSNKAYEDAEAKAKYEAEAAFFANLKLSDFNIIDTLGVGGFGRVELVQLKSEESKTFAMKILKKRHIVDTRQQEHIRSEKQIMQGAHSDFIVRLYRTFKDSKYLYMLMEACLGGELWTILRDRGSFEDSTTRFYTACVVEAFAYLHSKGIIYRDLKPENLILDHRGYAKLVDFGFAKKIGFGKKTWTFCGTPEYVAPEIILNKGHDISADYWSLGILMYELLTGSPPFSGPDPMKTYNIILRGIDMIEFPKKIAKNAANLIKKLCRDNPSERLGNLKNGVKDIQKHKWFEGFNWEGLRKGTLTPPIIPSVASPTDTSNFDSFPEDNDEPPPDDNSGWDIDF

[12] = target: T4, cGMP-dependent protein kinase 1 (Homo sapiens); details: at 10 µM
[13] = target: T4, cGMP-dependent protein kinase 1 (Homo sapiens); details: at 1 µM; remark: listed apart in the source
[14] = target: T4, cGMP-dependent protein kinase 1 (Homo sapiens); details: at 10 µM; remark: listed apart in the source
[15] = target: T5, MAP kinase-activated protein kinase 5 (Homo sapiens) (UniProt Q8IW41); details: at 1 µM
T5 sequence (whole entry): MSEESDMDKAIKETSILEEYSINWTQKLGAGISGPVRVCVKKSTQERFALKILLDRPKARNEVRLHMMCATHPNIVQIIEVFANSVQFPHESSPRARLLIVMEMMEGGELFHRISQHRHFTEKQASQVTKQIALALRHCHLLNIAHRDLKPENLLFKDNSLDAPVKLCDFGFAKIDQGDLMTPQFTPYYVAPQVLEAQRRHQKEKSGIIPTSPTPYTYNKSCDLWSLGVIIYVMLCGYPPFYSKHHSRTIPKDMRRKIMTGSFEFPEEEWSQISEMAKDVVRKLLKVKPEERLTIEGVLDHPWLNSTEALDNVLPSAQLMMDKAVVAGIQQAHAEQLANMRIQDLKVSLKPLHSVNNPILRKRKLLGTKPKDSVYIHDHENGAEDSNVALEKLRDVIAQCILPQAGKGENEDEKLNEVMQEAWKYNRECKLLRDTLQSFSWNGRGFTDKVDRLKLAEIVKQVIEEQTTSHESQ

[16] = target: T5, MAP kinase-activated protein kinase 5 (Homo sapiens); details: at 10 µM
[17] = target: Serine/threonine-protein kinase N2 (Homo sapiens) (UniProt Q16513); details: at 1 µM
Sequence of Serine/threonine-protein kinase N2 (Homo sapiens) (Q16513 whole entry, looked up): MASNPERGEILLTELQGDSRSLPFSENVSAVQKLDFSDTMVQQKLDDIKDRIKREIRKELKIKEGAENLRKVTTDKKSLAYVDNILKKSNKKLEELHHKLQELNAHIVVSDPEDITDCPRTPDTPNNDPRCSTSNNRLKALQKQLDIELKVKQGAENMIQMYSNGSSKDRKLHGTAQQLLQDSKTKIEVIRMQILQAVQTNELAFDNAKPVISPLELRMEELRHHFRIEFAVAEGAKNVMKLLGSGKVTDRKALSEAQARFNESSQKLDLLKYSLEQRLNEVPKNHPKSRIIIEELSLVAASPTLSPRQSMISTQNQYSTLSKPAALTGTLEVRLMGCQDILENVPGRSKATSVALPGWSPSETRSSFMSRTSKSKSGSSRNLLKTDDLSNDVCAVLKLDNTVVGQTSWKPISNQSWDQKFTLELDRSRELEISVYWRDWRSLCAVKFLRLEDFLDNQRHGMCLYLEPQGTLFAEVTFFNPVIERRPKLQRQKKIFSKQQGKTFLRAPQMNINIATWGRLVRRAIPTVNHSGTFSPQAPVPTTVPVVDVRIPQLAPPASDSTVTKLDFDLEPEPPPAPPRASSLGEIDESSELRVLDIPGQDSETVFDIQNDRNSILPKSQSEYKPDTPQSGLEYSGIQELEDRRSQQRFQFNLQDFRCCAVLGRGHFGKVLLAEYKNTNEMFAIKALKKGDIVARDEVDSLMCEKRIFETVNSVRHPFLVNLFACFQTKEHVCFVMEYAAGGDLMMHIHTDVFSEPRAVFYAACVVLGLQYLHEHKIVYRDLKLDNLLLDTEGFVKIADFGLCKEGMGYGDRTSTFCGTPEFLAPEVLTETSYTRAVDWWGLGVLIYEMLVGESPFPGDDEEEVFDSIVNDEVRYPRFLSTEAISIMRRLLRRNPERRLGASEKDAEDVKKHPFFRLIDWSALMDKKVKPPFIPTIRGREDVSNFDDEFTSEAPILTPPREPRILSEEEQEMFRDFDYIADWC

[18] = target: Serine/threonine-protein kinase N2 (Homo sapiens) (UniProt Q16513); details: at 10 µM
[19] = target: Tyrosine-protein kinase FRK (Homo sapiens) (UniProt P42685); details: at 1 µM
Sequence of Tyrosine-protein kinase FRK (Homo sapiens) (P42685 whole entry): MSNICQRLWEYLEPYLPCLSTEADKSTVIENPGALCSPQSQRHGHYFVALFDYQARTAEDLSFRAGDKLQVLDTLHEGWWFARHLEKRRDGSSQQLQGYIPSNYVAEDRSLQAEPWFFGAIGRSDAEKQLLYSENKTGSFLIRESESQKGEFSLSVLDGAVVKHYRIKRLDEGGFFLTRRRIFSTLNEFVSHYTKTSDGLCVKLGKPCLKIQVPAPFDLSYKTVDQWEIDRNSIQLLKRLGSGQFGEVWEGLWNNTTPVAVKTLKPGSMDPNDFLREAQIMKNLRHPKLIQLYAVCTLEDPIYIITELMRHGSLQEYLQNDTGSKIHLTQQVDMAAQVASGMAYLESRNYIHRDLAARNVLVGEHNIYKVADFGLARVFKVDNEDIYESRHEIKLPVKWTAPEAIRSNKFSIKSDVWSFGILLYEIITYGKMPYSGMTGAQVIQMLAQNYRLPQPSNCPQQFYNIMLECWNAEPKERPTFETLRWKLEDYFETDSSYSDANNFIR

[20] = target: Tyrosine-protein kinase FRK (Homo sapiens) (UniProt P42685); details: at 10 µM

Sequence of Protein kinase C theta type (Homo sapiens) (Q04759 whole entry, looked up): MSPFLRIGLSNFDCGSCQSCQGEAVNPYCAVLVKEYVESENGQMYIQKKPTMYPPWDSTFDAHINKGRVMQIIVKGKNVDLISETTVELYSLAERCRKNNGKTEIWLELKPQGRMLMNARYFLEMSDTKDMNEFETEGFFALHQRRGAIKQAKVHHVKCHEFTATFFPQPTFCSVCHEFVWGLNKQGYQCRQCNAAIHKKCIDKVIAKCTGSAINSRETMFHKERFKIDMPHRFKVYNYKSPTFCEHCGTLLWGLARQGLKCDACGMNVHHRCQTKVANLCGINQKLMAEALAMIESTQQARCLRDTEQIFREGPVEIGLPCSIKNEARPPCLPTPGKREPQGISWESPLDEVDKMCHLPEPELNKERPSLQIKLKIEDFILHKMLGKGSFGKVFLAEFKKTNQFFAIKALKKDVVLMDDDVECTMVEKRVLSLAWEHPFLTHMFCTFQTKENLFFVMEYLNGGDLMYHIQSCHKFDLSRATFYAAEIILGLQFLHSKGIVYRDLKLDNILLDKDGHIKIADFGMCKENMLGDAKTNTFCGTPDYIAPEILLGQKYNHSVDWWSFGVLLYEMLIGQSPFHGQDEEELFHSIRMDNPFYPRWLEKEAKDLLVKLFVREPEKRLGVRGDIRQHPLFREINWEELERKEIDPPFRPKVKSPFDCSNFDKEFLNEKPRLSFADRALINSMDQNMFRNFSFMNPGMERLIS
Sequence of Protein kinase C eta type (Homo sapiens) (P24723 whole entry): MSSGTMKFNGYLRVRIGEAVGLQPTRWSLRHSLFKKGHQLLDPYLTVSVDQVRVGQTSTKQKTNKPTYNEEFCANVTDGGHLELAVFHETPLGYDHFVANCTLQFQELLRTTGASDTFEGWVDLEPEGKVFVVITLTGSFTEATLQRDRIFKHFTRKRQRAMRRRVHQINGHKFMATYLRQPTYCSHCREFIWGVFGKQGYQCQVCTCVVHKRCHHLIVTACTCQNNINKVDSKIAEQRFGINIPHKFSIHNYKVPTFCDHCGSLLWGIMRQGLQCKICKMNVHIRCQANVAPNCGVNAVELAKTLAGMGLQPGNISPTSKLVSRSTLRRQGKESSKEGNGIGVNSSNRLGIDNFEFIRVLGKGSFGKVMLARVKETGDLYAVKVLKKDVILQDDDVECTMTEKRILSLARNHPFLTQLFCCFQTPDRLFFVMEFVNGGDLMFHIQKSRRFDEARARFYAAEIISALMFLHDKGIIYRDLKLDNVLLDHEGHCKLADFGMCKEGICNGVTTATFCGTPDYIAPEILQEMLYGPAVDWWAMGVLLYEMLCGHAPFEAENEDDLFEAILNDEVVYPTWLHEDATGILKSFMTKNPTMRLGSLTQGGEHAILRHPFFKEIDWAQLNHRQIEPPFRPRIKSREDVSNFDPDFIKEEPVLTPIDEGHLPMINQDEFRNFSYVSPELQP

| SMILES | residual activity [1] | residual activity [2] | residual activity [3] | residual activity [4] | residual activity [5] | residual activity [6] | residual activity [7] | residual activity [8] | residual activity [9] | residual activity [10] | residual activity [11] | residual activity [12] | residual activity [13] | residual activity [14] | residual activity [15] | residual activity [16] | residual activity [17] | residual activity [18] | residual activity [19] | residual activity [20] |
| --- | --- | --- | --- | --- | --- | --- | --- | --- | --- | --- | --- | --- | --- | --- | --- | --- | --- | --- | --- | --- |
| Cc1ccc(NC2=CC(=O)c3sc(C)nc3C2=O)cc1 | 83% | 86% | 88% | 87% | 106% (inactive) | 103% | 76% | 73% | 105% | 85% | 91% | 95% | 105% | 88% | 110% | 114% | 93% | 89% | 87% | 90% |
| O=[N+]([O-])c1ccc(-c2nc(-c3ccc(F)cc3)c(-c3ccncc3)[nH]2)cc1 | 95% | 68% | 91% | 68% | 110% (inactive) | 109% | 64% | 52% | 100% | 94% | 98% | 103% | 105% | 92% | 112% | 107% | 119% | 93% | 57% | 60% |
| CCC(=O)Nc1ccc2ncnc(Nc3cccc(Br)c3)c2c1 | 85% | 82% | 96% | 95% | 100% (inactive) | 101% | 85% | 82% | 105% | 112% | 108% | 96% | 89% | 81% | 74% | 74% | 90% | 99% | 94% | 59% |
| O=C1Nc2ccc(Br)cc2/C1=C\c1cc2c([nH]1)CCCC2 | 102% | 73% | 100% | 99% | 84% (inactive) | 78% |  |  |  | 106% | 100% | 99% | 105% | 97% | 82% | 99% |  | 112% | 102% | 103% |
| O=C1Nc2ccccc2/C1=C1/Nc2ccccc2/C1=N\OCCC(O)CO (stereo not given) |  |  | 66% | 29% | 113% (inactive) |  | 73% | 32% | 101% | 76% | 56% | 19% | 44% | 9% |  | 27% | 76% | 53% | 11% | 1% |
| Nc1cccc(-c2cc3c(Oc4cccc(O)c4)ncnc3[nH]2)c1 | 83% | 64% | 88% | 57% |  | 99% | 80% | 51% | 99% | 54% |  |  |  | 91% | 100% | 71% | 98% | 67% | 1% | 0% |
| CCN(CC)C(=O)c1ccc(Nc2nc(OCC3CCCCC3)c3nc[nH]c3n2)cc1 |  | 55% | 78% | 39% | 99% (inactive) | 103% | 72% | 23% | 93% | 51% |  |  |  |  |  | 12% | 66% | 12% | 78% | 38% |
| CC(=O)O/N=C1\C(=C2\C(=O)Nc3cc(Br)ccc32)Nc2ccccc21 | 101% | 106% | 97% | 96% | 104% (inactive) | 103% | 85% |  | 104% | 102% | 101% | 112% | 102% | 76% | 105% |  | 98% | 79% | 17% | 1% |
